This passage reports TF binding intensity results from the supplement of paper PMC10681739.

In the experiment the target is T1, ETS1 (UniProt P14921).
T1 sequence: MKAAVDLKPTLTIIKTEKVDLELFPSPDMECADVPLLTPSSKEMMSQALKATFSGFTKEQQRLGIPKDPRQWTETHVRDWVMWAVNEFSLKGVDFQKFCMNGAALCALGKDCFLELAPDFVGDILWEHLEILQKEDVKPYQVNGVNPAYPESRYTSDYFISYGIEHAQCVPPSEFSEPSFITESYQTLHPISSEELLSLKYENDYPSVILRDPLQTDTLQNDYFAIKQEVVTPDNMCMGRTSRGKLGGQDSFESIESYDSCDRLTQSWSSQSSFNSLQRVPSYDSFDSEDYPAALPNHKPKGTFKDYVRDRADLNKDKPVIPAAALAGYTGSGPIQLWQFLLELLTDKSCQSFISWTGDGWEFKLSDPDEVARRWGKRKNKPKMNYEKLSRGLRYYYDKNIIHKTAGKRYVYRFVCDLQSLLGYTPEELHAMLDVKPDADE
Nature of the experiment: TF binding intensity (PBM fluorescence), negative control probe (arbitrary fluorescence units); higher = stronger binding. On the procedure:
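gcPBM negative-control 36-bp genomic probes lacking TF binding sites. Each was incubated with recombinant human ETS1 or RUNX1 alone and detected by antibody fluorescence. Values are medians over replicate spots (4 spots for the ETS1-RUNX1 arrays, 3 for the ETS1-ETS1 array). The probes sit in constant array flanks that are not printed.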
The sequence “CACCTCCTAAACAAAGCCGCATAGGTGATGGTGATG (protein concentration 1 nM)” had a TF binding intensity of 463.
“TGGGACCTCCAGCATATGACAGTGGACTAAGGACTG (protein concentration 10 nM)” had a TF binding intensity of 113.
“GTTCCAGGCATTGTACTGAGGGGAGGCCCTCCTGTG (protein concentration 10 nM)” had a TF binding intensity of 109.
Regarding “AGCTTTCCAAGTTTTTGTGGGCAACATCAACTGTTC (protein concentration 1 nM)”, the TF binding intensity is 486.
“AAATTTATCTGAGTCCAAAATCTCTCCCTTCAACCT (protein concentration 10 nM)” displayed a TF binding intensity of 119.
In turn, “GTATTTTGGGCGATAACACTTTCTCTACTTCTAAAA (protein concentration 10 nM)” registered a TF binding intensity of 116.
“CAAAATGCTTAAAAGGTAACTTGACTCTTTGTTTGG (protein concentration 10 nM)” showed a TF binding intensity of 123.
Regarding “GAAATGGAGCAGAAAACCTGGAACCCAGCTGGGAAG (protein concentration 10 nM)”, the TF binding intensity stood at 117.
Next, “GCGTTCGAGGGACACTGGACATCTGGTGGCCCTCCA (protein concentration 10 nM)”: 93.7.
Sequence “AGAGGCATGAAAACAAATGAGACTAGGATGAGTTGG (protein concentration 10 nM)” showed a TF binding intensity of 131.
“GAAGTTTCAAGATGTAGTAGTTAAAGTATTAACTTA (protein concentration 10 nM)” showed a TF binding intensity of 113.
The sequence “TATTTCACGCAAATAAGCAGTGACTGAGGACACAGT (protein concentration 10 nM)” returned a TF binding intensity of 117.
For the sequence “TGACTCTCCCCTCCATTCCCACCCCATACCCCCTTC (protein concentration 10 nM)”, the TF binding intensity came out at 198.
Regarding “TGAATGAGTCTTTTTTTGGCCATCTCTTTATGATTA (protein concentration 10 nM)”, the TF binding intensity worked out at 132.
“GCTTTTTTTTTCTGTTGTGGGAGAAAGATGAGAGTC (protein concentration 1 nM)” returned a TF binding intensity of 535.
Sequence “AGAAAGGCATGTCTCCAGGCTCTAAAGAGGCAAAGG (protein concentration 10 nM)” came in with a TF binding intensity of 117.
In the case of “AGGCCTCTGCTCTCCTGGAGCTCATGACAAGTAAAC (protein concentration 10 nM)”, the TF binding intensity came to 118.
“AGCCCGGGTGACTTGAGAGTAATTAATGTGCAAAGA (protein concentration 10 nM)” displayed a TF binding intensity of 106.
With “GCTGGGGTTTGCTGCCTGGAGGCAGCCTGTCCAGGA (protein concentration 10 nM)”, the TF binding intensity turned out to be 109.
The value for “CCTTGCCAATGTTTGTGTGGAGAGCACACGGGTGCT (protein concentration 10 nM)” was 116; that for “AACTTGAAGTCACCACATGAAAGGTTCCAATGCAGC (protein concentration 10 nM)” was 121.
In the case of “TAGGGAATGGTGAGCTGTGGTTTGTGGCTTCATGGA (protein concentration 1 nM)”, the TF binding intensity was determined as 443.
The value for “ACATCTCATGGTTTTAAAGTAAATGAATTAAAAGTC (protein concentration 10 nM)” was 116.
As to “ACGGAGCTTGCTCTGGCCATCTCTGTCCCTGCCTGT (protein concentration 10 nM)”, the TF binding intensity was determined as 102.
For “CAGGAGAAATATGAGATTAAGAACACATGATGTTAA (protein concentration 10 nM)”, the TF binding intensity amounted to 123.
For the sequence “CTATAGTATGTCAAAACCACAAAGACAATGTGCAGC (protein concentration 1 nM)”, the TF binding intensity is 466.
With “GGCTGGTAGAAATACTGCGGCTAATAAAGGCGTGGA (protein concentration 1 nM)”, the TF binding intensity came to 425.
The sequence “CTCCCTCTCTCCCTCCCTCCCTCCCTCCCTCCCTTC (protein concentration 10 nM)” yielded a TF binding intensity of 230.
Take “ACAGGCCCTCCAGGTGTTGAAACCATGCTGGGCTGA (protein concentration 10 nM)”: the TF binding intensity was found to be 102.
The value for “TCGAGTGGTGAGAAGGAGAAGGAGCGGCTGGGAGGC (protein concentration 10 nM)” was 137.
“CGTTCGTTCGACAGCTCTTGTGGTAAACAGCGTCAA (protein concentration 10 nM)” had a TF binding intensity of 132.
Next, “GAGATGCAGCAGCGTCTCCCAGTCCTCACCGCGGCC (protein concentration 10 nM)”: 112.
“TCTTTATCTGTCAGTACCACACTGTCTATTCTCCCA (protein concentration 1 nM)” showed a TF binding intensity of 502.
Next, “CTGGTGGCCACCCTTGTGGCGCTGAGGTGCTGAGGT (protein concentration 10 nM)”: 127; “CTACACATTTTAAAGAAAGAGACCACAGTTCTTTAT (protein concentration 10 nM)”: 122.
The value for “GAGCAGGAGAAAATGTGTCTGAGAAAGAGCTAGGAG (protein concentration 10 nM)” was 128.
The sequence “ATTCTTCTAATAATCCAGTTTGAGTGGATCCTCTGT (protein concentration 10 nM)” came in with a TF binding intensity of 112.
In turn, “TTCTTTGACTCACTATGCGGGTTGGTACATCTGGGG (protein concentration 1 nM)” displayed a TF binding intensity of 476.
In the case of “ATGGCTGGGTCAGAGCGGCCTGTCAGCCCGGCTGGA (protein concentration 10 nM)”, the TF binding intensity turned out to be 98.
In turn, “GGGTCTTGCCATTGAGAGGCAGGTGATGTGCTGTTT (protein concentration 10 nM)” came in with a TF binding intensity of 132.
